Our source for the fraction fluorescence in grains and inhibition values is PubChem BioAssay AID853 (Columbia University Molecular Screening Center, 2007).

Among all 47,000 compounds or so, about 200 (0.43%) were called active. Another 1% or so got no clear call; they are omitted.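 How the source made its calls: active means inhibition of aggregate fluorescence above about 70%, also judged a hit by eye on the cell image (limit read from the data, passing the limit was not always enough); inconclusive means no rule stated for this call; inactive means not judged a hit on image review.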 What follows is part of a selection rich in actives, with near analogues and random picks from the rest.

The nature of this experiment: clearance of mutant huntingtin inclusions, primary screen, imaging, HeLa Exon1htt(103Q)mCFP, confocal imaging (AID 853).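 Further: cells exposed to compound for three days before fixation.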 As to conditions: aggregate imaging, at 1.5 µM; fraction fluorescence in grains: measured here: aggregate grain fluorescence fraction, stronger effect = lower value; inhibition: stronger effect = higher value, zero = plate's median compound well.
For orientation: inhibition means the relative decrease from the control value, in per cent. As to `COc1ccc(C2CC(=O)C=C(NCC3CCCO3)C2)cc1` (stereo unspecified), the fraction fluorescence in grains was found to be 23.6 and the inhibition is 30.2% (inactive).

Take `Cn1c(NC(=O)c2ccc3c(c2)OCO3)cc(=O)n(C)c1=O`: the fraction fluorescence in grains turned out to be 24.1 and the inhibition was 28.1% (inactive).

Take `COc1ccc(CCN2CNc3c(c(=O)n(C)c(=O)n3C)C2)cc1OC`: the fraction fluorescence in grains came out at 63.1 and the inhibition is -203% (inactive).

Regarding `CCCCNC(=O)OC(C)CNC(=O)OC` (stereo unspecified), the fraction fluorescence in grains came to 23.8 and the inhibition was 25% (inactive).

Consider `Cc1cc(Cl)c(S(=O)(=O)N(C)C)cc1OCC(N)=O`, for which the fraction fluorescence in grains stood at 20.5 and the inhibition is -7.1% (inactive).

As to `CCOC(=O)c1c(NC(=O)CSc2nnc(CNc3ccc(C)cc3C)o2)sc(C)c1C`, the fraction fluorescence in grains worked out at 20 and the inhibition was 0.1% (inactive).

Consider `CCn1c(O)c2ccc(C(=O)N=NC(=O)c3cccnc3)cc2c1O`, for which the fraction fluorescence in grains turned out to be 37.7 and the inhibition is -25.3% (inactive).

Turning to `COc1cc(C)c(C(C)C)cc1S(=O)(=O)n1ccnc1`, the fraction fluorescence in grains was 38.5 and the inhibition was -120% (inactive).

For `CNc1nc(SC)nc(N(C#N)CC(=O)OC)n1`, the fraction fluorescence in grains is 30.5 and the inhibition was -71% (inactive).

Consider `Cc1ccc(NC(=O)CSCC(=O)N2CCOCC2)cc1`, for which the fraction fluorescence in grains came to 29.1 and the inhibition is -41.8% (inactive).

Take `Cc1cc(C(=O)Nc2ccccc2N2CCOCC2)c2ccccc2n1`: the fraction fluorescence in grains was 9.37 and the inhibition is 47.3% (inactive).

Turning to `Cc1ccccc1NC(=O)c1cnn(-c2ccccc2)c1NC(=O)c1ccco1`, the fraction fluorescence in grains is 65.2 and the inhibition was -45.9% (inactive).

In the case of `c1ccc(CSc2nnc(-c3ccco3)n2Cc2ccccc2)cc1`, the fraction fluorescence in grains turned out to be 21.2 and the inhibition was -3.2% (inactive).

With `CCN(CC)S(=O)(=O)c1ccc2c3c(cccc13)C(=O)S2`, the fraction fluorescence in grains turned out to be 38.9 and the inhibition is -8.8% (inactive).

For the compound `Cc1cccc(NC(=O)Cn2cc(C(=O)c3ccco3)c3ccccc32)c1`, the fraction fluorescence in grains was 68.4 and the inhibition is -81.7% (inactive).

For `CC(=O)c1cccc(NC(=O)c2ccncc2)c1`, the fraction fluorescence in grains was 33.8 and the inhibition is 20.4% (inactive).

Regarding `COc1nc(-c2ccc(Cl)cc2)ccc1-c1noc(-c2cccs2)n1`, the fraction fluorescence in grains came out at 28.7 and the inhibition is 4.7% (inactive).

Consider `COc1ccccc1NC(=O)c1ccc2nc(N3C(=O)CCC3=O)sc2c1`, for which the fraction fluorescence in grains worked out at 16.5 and the inhibition is 20.1% (inactive).

With `COC(=O)c1cccc(NC(=O)CSc2nc(C)cc(=O)[nH]2)c1`, the fraction fluorescence in grains was 13.9 and the inhibition is 27.8% (inactive).

For the compound `CCC(c1nnnn1Cc1ccco1)N(CCc1ccccc1)Cc1cc2cccc(C)c2[nH]c1=O` (stereo unspecified), the fraction fluorescence in grains is 4.66 and the inhibition was 75.8% (active).

In the case of `Cc1cc(Oc2ccccc2)nc(N2CCOCC2)n1`, the fraction fluorescence in grains came to 29.1 and the inhibition is 5.3% (inactive).

Turning to `O=S(=O)(/C=C/c1ccccc1)NCCc1ccccn1`, the fraction fluorescence in grains came to 31.8 and the inhibition is 7.7% (inactive).

Take `CC1(C)CCc2nc(SCc3ccccc3)c(C#N)cc2C1`: the fraction fluorescence in grains amounted to 21.6 and the inhibition is -20.9% (inactive).

As for `CCCCOc1ccc(NC(=O)CSCC(=O)OCC)cc1`, the fraction fluorescence in grains turned out to be 53.3 and the inhibition is -31.6% (inactive).

Consider `CCC(=O)Nc1nc2ccccc2n1Cc1ccccc1C`, for which the fraction fluorescence in grains is 32.9 and the inhibition is 4.8% (inactive).

Turning to `COc1ccc(C(CNC(=O)c2cccnc2SC)N2CCOCC2)cc1` (stereo unspecified), the fraction fluorescence in grains was determined as 16.3 and the inhibition was 9.2% (inactive).

As for `CCN(CC)CCNc1ccc(Cl)cc1[N+](=O)[O-]`, the fraction fluorescence in grains was 50.4 and the inhibition is -31% (inactive).

For `CC(=O)NC(C)c1nc2ccccc2n1Cc1ccccc1F` (stereo unspecified), the fraction fluorescence in grains came to 3.88 and the inhibition was 76.4% (active).

For `CCC(=O)c1ccc(OCC(O)CN2CCN(c3cccc(C(F)(F)F)c3)CC2)cc1` (stereo unspecified), the fraction fluorescence in grains was determined as 27.8 and the inhibition is -52.7% (inactive).

Regarding `Cn1ccs/c1=N\S(=O)(=O)c1ccc(C(C)(C)C)cc1`, the fraction fluorescence in grains came out at 37.7 and the inhibition was 0.2% (inactive).

Turning to `COc1cccc(N(CC(=O)NCCSc2ccccn2)S(C)(=O)=O)c1`, the fraction fluorescence in grains worked out at 32.4 and the inhibition was -38.8% (inactive).

Regarding `CCOC(=O)C(C)Oc1cccc2c(=O)n(CC(=O)N3CCc4ccccc43)ccc12` (stereo unspecified), the fraction fluorescence in grains is 44.7 and the inhibition was -33.2% (inactive).

In the case of `CCC(c1nnnn1Cc1ccco1)N(CCc1ccccc1)Cc1cc2ccc(OC)cc2[nH]c1=O` (stereo unspecified), the fraction fluorescence in grains came to 19.4 and the inhibition was 46.6% (inactive).

On to `COC(=O)[C@@H](NC(=O)Nc1cc(Cl)ccc1C)C(C)C`, for which the fraction fluorescence in grains worked out at 45.5 and the inhibition was -4.8% (inactive).

For the compound `CC(C)c1ccc(NC(=O)CCN2C(=O)c3ccc([N+](=O)[O-])cc3C2=O)cc1`, the fraction fluorescence in grains turned out to be 13.6 and the inhibition was 55% (inactive).

Turning to `CCOC(=O)Cc1csc(NC(=O)CSc2nnc(-c3cccnc3)n2Cc2ccco2)n1`, the fraction fluorescence in grains was found to be 20.9 and the inhibition was -18.9% (inactive).

As to `C#CCSc1nnc(-c2sc3ccccc3c2Cl)o1`, the fraction fluorescence in grains stood at 52.1 and the inhibition is -34.1% (inactive).

Consider `O=C(CSc1nnc(-c2ccco2)n1-c1ccccc1)NCCc1ccccc1`, for which the fraction fluorescence in grains turned out to be 28.7 and the inhibition was 21.9% (inactive).

Turning to `O=C(C(NS(=O)(=O)c1cccc2nsnc12)c1ccccc1)N1CCN(c2ccccn2)CC1` (stereo unspecified), the fraction fluorescence in grains worked out at 32.5 and the inhibition is 12.4% (inactive).

With `CC(C)(C)C(=O)Cn1c(NCCO)nc2ccccc21`, the fraction fluorescence in grains turned out to be 13.3 and the inhibition is 30.8% (inactive).

Take `Cc1ccc2[nH]c3c(=O)n(Cc4ccccn4)cnc3c2c1`: the fraction fluorescence in grains was 21.3 and the inhibition was 46.1% (inactive).

For `CCCc1nc2ccccc2c(C(=O)OCc2nnc(-c3cc(OC)c(OC)c(OC)c3)o2)c1CC`, the fraction fluorescence in grains was found to be 19.4 and the inhibition is -8% (inactive).

Regarding `O=c1c2ccccc2nc2n1C(CSCc1ccccc1)CS2` (stereo unspecified), the fraction fluorescence in grains is 35.3 and the inhibition was 8.1% (inactive).

In the case of `C=CCn1c(C(C)NC(=O)CC)nc2ccccc21` (stereo unspecified), the fraction fluorescence in grains was determined as 34.1 and the inhibition was -61.6% (inactive).

As for `COC(=O)C(C)Oc1ccc2c(-c3cccc([N+](=O)[O-])c3)cc(=O)oc2c1` (stereo unspecified), the fraction fluorescence in grains stood at 35.3 and the inhibition is 9.1% (inactive).

For the compound `CCC(c1nnnn1C1CCCC1)N(Cc1cccs1)Cc1cc2cccc(C)c2[nH]c1=O` (stereo unspecified), the fraction fluorescence in grains was determined as 14.9 and the inhibition was 27.8% (inactive).

Regarding `COc1ccc(Oc2coc3cc(OC(=O)c4cncc(Br)c4)ccc3c2=O)cc1`, the fraction fluorescence in grains amounted to 38.8 and the inhibition was 10.3% (inactive).

As for `O=C(CSc1nnc(-c2cccs2)n1-c1ccccc1)NCc1ccco1`, the fraction fluorescence in grains came out at 19.3 and the inhibition is -12.1% (inactive).

On to `CCOC(=O)C1CCN(Cc2coc3ccc(Cl)cc3c2=O)CC1`, for which the fraction fluorescence in grains amounted to 22.3 and the inhibition was -15.2% (inactive).

Regarding `Cc1nnc(SCC(=O)N2CCN(c3ccccc3)CC2)n1-c1ccccc1`, the fraction fluorescence in grains worked out at 45.5 and the inhibition is -15% (inactive).

In the case of `CCS(=O)(=O)n1nc(-c2ccccc2)nc1SCc1ccccc1`, the fraction fluorescence in grains amounted to 24.1 and the inhibition was -44.5% (inactive).

As for `Cc1nn(Cc2ccc(C(=O)N3N=C(C(F)F)CC3(O)C(F)F)cc2)c(C)c1[N+](=O)[O-]` (stereo unspecified), the fraction fluorescence in grains is 62.5 and the inhibition is -61% (inactive).

Consider `COc1cccc(OC)c1C(=O)Nc1ccc(N2CCCCC2)cc1`, for which the fraction fluorescence in grains stood at 19.3 and the inhibition is 18.4% (inactive).

Regarding `Cc1nnc(OCC(=O)NCCC2=CCCCC2)c2ccccc12`, the fraction fluorescence in grains came to 30.6 and the inhibition is 19% (inactive).

On to `Cc1cc2cc3c(cc2nc1SCC(=O)Nc1c(C)cccc1C)CCC3`, for which the fraction fluorescence in grains was determined as 26.1 and the inhibition is 30.7% (inactive).

As to `Cc1ccc2cc(CCNC(=O)c3ccc4c(c3)OCO4)c(=O)[nH]c2c1`, the fraction fluorescence in grains was determined as 49.1 and the inhibition is -20% (inactive).

Turning to `Cc1cccc(C)c1-n1c(C)cc(/C=C2\C(=O)NN(c3ccccc3)C2=O)c1C`, the fraction fluorescence in grains was 26.9 and the inhibition was 30.9% (inactive).

Consider `CC(=O)N1CCN(c2cccc(C)c2C)CC1`, for which the fraction fluorescence in grains amounted to 46.1 and the inhibition is -25.4% (inactive).

For the compound `COc1nc(NC2CCCCC2)nc(N2CCCCCC2)n1`, the fraction fluorescence in grains turned out to be 7.28 and the inhibition was 62.7% (inactive).

`Cc1nc(NC2=NC(C(=O)Nc3ccc(Cl)cc3)CC(=O)N2)nc2ccccc12` (stereo unspecified): the fraction fluorescence in grains was found to be 22.8 and the inhibition is 22.1% (inactive).

Consider `O=C(CN1CCOCC1)Nc1c(-c2ccccc2)c2cc(Br)ccc2[nH]c1=O`, for which the fraction fluorescence in grains turned out to be 37.2 and the inhibition is 15.7% (inactive).

With `COc1ccc(C(=O)Nc2nc(-c3ccc(OC)cc3)c(-c3ccc([N+](=O)[O-])cc3)s2)cc1`, the fraction fluorescence in grains came to 21.2 and the inhibition was 47.9% (inactive).

`CC1=CC(C)(C)N(C(=O)CSc2nccn2C)c2cc(C)ccc21`: the fraction fluorescence in grains stood at 13.3 and the inhibition was 26.1% (inactive).

`CCc1c(O)cc2n(c1=O)-c1ccccc1C2(C)C`: the fraction fluorescence in grains stood at 27.7 and the inhibition was -37.8% (inactive).

`CSCC[C@H](NC(=O)NCCc1ccc(F)cc1)C(=O)O`: the fraction fluorescence in grains was found to be 15.6 and the inhibition was 18.4% (inactive).

On to `CC1=C(C(N)=O)C(c2sccc2C)n2nnnc2N1` (stereo unspecified), for which the fraction fluorescence in grains was 60.2 and the inhibition was -59.3% (inactive).

For the compound `CCn1c(CNC(=O)c2ccccc2)nnc1SCC(=O)N1CCN(c2ccccc2)CC1`, the fraction fluorescence in grains was 10.5 and the inhibition is 45.3% (inactive).

For `C=CCNC(=S)NNc1ncnc2sc3c(c12)CC(C)(C)OC3`, the fraction fluorescence in grains was 40.7 and the inhibition was -39.2% (inactive).

As to `Cc1noc(COc2ccccc2OCc2onc(C)c2Cl)c1Cl`, the fraction fluorescence in grains turned out to be 24.8 and the inhibition is -49.4% (inactive).

For `NC1=NC(=O)C2(COC(c3ccccc3Cl)OC2)S1` (stereo unspecified), the fraction fluorescence in grains stood at 13.6 and the inhibition was 19.2% (inactive).

Turning to `CCC(c1nnnn1Cc1ccco1)N(Cc1cc2cc(OC)ccc2[nH]c1=O)C1CCCCC1` (stereo unspecified), the fraction fluorescence in grains is 12.1 and the inhibition was 36.8% (inactive).

In the case of `CCOC(=O)c1cnc(SC)nc1Sc1ccc(Cl)cc1Cl`, the fraction fluorescence in grains was determined as 27.6 and the inhibition is -31% (inactive).

For `N#Cc1c(/N=C/N2CCCC2)oc(-c2ccccc2)c1-c1ccccc1`, the fraction fluorescence in grains was found to be 60.3 and the inhibition is -70.7% (inactive).
